The values that follow come from PubChem BioAssay (NCATS).

Assay [1] addresses Aldehyde dehydrogenase, mitochondrial (Homo sapiens) (UniProt P05091). Nature of the assay: qHTS for Inhibitors of the Aldehyde Dehydrogenase Family (ALDH2) Primary screen (AID 2061308). Also: nearly all actives have a fitted effect of over 55% in size.
Assay [2] has as its target Retinaldehyde dehydrogenase 3 (Homo sapiens) (UniProt P47895). Nature of the assay: qHTS for Inhibitors of the Aldehyde Dehydrogenase Family (ALDH1A3) Primary screen (AID 2061315).

Inconclusive results are not listed. Entries that show only a call come without a potency. Activity calls are given as the source filed them. Calls follow the shape of the dose curve; as a rule, active = well fitted curve in the direction sought with a large enough effect; inconclusive = small, poorly fitted or top-dose-only effect, or another doubt; inactive = no such curve, though single readings can be large; an effect the other way counts as inactive or inconclusive.

In the case of `O=C(O)c1ccc(-c2noc(-c3ccccc3C(F)(F)F)n2)cc1`, the Potency result in assay [1] and in assay [2] was “inactive” throughout.

Regarding `Cc1ccc(-c2ccc(=O)n(CC(=O)NCCCN(C)C)n2)cc1`, the Potency entry in assay [1] and in assay [2] was “inactive” in each case.

For `CC(C)(C)c1ccc(CSc2nc3ncc(Br)cc3[nH]2)cc1`, the Potency entry in assay [1] and in assay [2] was “inactive” each time.

As to `CCCn1c(-c2ccc(F)cc2)nc2c(NCCN(C(C)C)C(C)C)nc(C)nc21`, the Potency entry in assay [1] and in assay [2] was “inactive” throughout.

Regarding `C=Cc1ccc(C(=O)N2CCCC(CCC(=O)N3CCN(c4ccccn4)CC3)C2)cc1` (stereo not given), the Potency result in assay [1] and in assay [2] was “inactive” throughout.

With `COCCN1C(=O)c2ccccc2NC1c1ccc(OC)c(COc2c(C)cc(NC(C)=O)cc2C)c1` (stereo not given), the Potency entry in assay [1] and in assay [2] was “inactive” in each case.

Turning to `Cc1nc2cc(C(=O)NCc3ccccn3)nn2c(C)c1Cc1cccc(Cl)c1`, the Potency entry in assay [1] and in assay [2] was “inactive” each time.

`O=C1CCCC2=C1C(c1[nH]ncc1Cl)N=C(Nc1nc3cc(F)ccc3o1)N2` (stereo not given): the Potency result in assay [1] and in assay [2] was “inactive” throughout.

As for `COc1ccc(-c2nc3ccccc3n2Cc2ccccc2)cc1COc1ccc(NC(C)=O)cc1`, the Potency entry in assay [1] and in assay [2] was “inactive” in each case.

For the molecule `CCNC(=O)C1CCC(C(=O)Nc2ccc([S+](=O)([O-])Nc3nccs3)cc2)CC1` (stereo not given), the Potency result in assay [1] and in assay [2] was “inactive” throughout.

On to `Cc1cn2c(n1)Cc1ccc(Cl)cc1C(c1ccc(N)cc1)=N2`, for which the Potency entry in assay [1] and in assay [2] was “inactive” each time.

Turning to `Cn1ncc(Cl)c1C1N=C(Nc2nc3ccccc3o2)NC2=C1C(=O)CCC2` (stereo not given), the Potency entry in assay [1] and in assay [2] was “inactive” throughout.

Consider `Cc1ccc(C)c(OC2=NS(=O)(=O)c3ccccc32)c1`, for which the Potency result in assay [1] and in assay [2] was “inactive” each time.

As to `CC(=O)c1cc2c(s1)c1cnn(Cc3ccccc3F)c(=O)c1n2C`, the Potency entry in assay [1] and in assay [2] was “inactive” each time.

For the molecule `Cc1ccnc(C(=S)N2CCN(c3cccc(C(F)(F)F)c3)CC2)c1`, the Potency entry in assay [1] and in assay [2] was “inactive” each time.

For the molecule `COc1ccc(NC(=O)C(OC(=O)CNC(=O)c2ccccc2)c2ccccc2)cc1F` (stereo not given), the Potency entry in assay [1] and in assay [2] was “inactive” each time.

Regarding `Clc1ccccc1-c1ccc2ncnc(NCc3cccs3)c2c1`, the Potency result in assay [1] and in assay [2] was “inactive” throughout.

Consider `Cn1ncc(Cl)c1-c1cc(C(=O)N[C@H](CN)Cc2ccc(F)c(F)c2)oc1Cl`, for which the Potency entry in assay [1] and in assay [2] was “inactive” throughout.

Regarding `c1ccc(CN(Cc2ccccc2)Cc2nnc(-c3cc4ccccc4[nH]3)o2)cc1`, the Potency result in assay [1] and in assay [2] was “inactive” throughout.

For `COc1ccc(NC(=O)c2cnn3c(-c4ccccc4)cc(C)nc23)cc1`, the Potency result in assay [1] and in assay [2] was “inactive” each time.

As to `CCCn1c(C)nc2c(N3CCOCC3)nc(C)nc21`, the Potency result in assay [1] and in assay [2] was “inactive” each time.

In the case of `COc1cc(-c2ccc3ncnc(NCc4nc(C)cs4)c3c2)cc(OC)c1OC`, the Potency entry in assay [1] and in assay [2] was “inactive” in each case.

`Cc1ccc(S(=O)(=O)Nc2ccccc2C(=O)Nc2nc(-c3ccccc3)cs2)cc1`: the Potency result in assay [1] and in assay [2] was “inactive” each time.

Take `COC(=O)c1ccc(N2CCN(S(=O)(=O)c3ccc4c(c3)CC(=O)N4)CC2)cc1`: the Potency result in assay [1] and in assay [2] was “inactive” each time.

On to `Cc1ccnc(NC(=S)N2CCCN(c3cccc(C(F)(F)F)c3)CC2)c1`, for which the Potency result in assay [1] and in assay [2] was “inactive” in each case.

Take `Cn1nnnc1Sc1ncnc2scc(-c3ccc(F)cc3)c12`: the Potency entry in assay [1] and in assay [2] was “inactive” each time.

Regarding `CCN(Cc1sccc1C)c1ncnc2ccc(-c3ccc4c(c3)OCO4)cc12`, the Potency result in assay [1] and in assay [2] was “inactive” in each case.

In the case of `O=C(NCCc1ccc2c(c1)OCO2)c1cc2sccc2n1Cc1ccccc1`, the Potency entry in assay [1] and in assay [2] was “inactive” in each case.

Regarding `Cc1cc2c(s1)c1cnn(Cc3c(F)c(F)cc(F)c3F)c(=O)c1n2C`, the Potency result in assay [1] and in assay [2] was “inactive” in each case.

For the molecule `CCOC(=O)c1c(CNCc2ccccc2F)c2sc(C)cc2n1C`, the Potency entry in assay [1] and in assay [2] was “inactive” in each case.

`O=c1ccc2ccc(OCCCCN3CCN(c4cccc5sccc45)CC3)cc2[nH]1`: the Potency entry in assay [1] and in assay [2] was “inactive” throughout.

Take `CC(C)(C)OC(=O)NCc1nnc(-c2cc3ccccc3[nH]2)o1`: the Potency result in assay [1] and in assay [2] was “inactive” in each case.

Turning to `FC(F)(F)c1ccccc1-c1nc(NCc2ccc(-c3cccc(Cl)c3)cc2)c2ccccc2n1`, the Potency entry in assay [1] and in assay [2] was “inactive” throughout.

Regarding `S=C(NCCCc1cnc[nH]1)NCCN(Cc1ccc(Cl)c(Cl)c1)c1ccc(Br)cn1`, the Potency entry in assay [1] and in assay [2] was “inactive” in each case.

Turning to `Cc1cc2c(s1)c1cnn(Cc3ccccc3F)c(=O)c1n2C`, the Potency entry in assay [1] and in assay [2] was “inactive” each time.
